# KCNQ2 inh: KCNQ2 (rat) channel inhibition | AID 2156 | 310,000 tested, 1.1% active | B-score at 10 µM | CHO-K1 KCNQ2, FluxOR thallium flux, 20 min; hits give low values | O88943;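 active means fluorescence ratio B-score at most minus 3 library SDs, with starting brightness B-score within 2 library SDs, cut at about -5.5 in these data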
# KCNQ2 pot: potentiators of rat KCNQ2 potassium channel; B-score at 10 µM; AID 2239; 310,000 tested, 0.54% active; CHO-K1 KCNQ2, FluxOR thallium flux fluorescence; hits give high values;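 active means fluorescence ratio B-score at least 3 SD of library B-scores, with initial fluorescence B-score within 3 of them, cut at about 5.3 in these data; same plate scores as AID 2156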;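 further: B-score of peak minus minimum over baseline fluorescence ratio after K+ and Tl+ stimulus; positive B-score means potentiation of KCNQ2 with more thallium influx and brighter signal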
# Kir21 confirm: confirmation of mouse Kir2.1 potassium channel inhibitors | AID 2032 | Kir2.1-expressing cells, FluxOR thallium flux fluorescence; hits give low values | 2,300 tested, 41% active | Tl flux remaining, % of negative control (hits give low values), % at 10 µM | shares compounds with KCNQ2 pot;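 active means Primary-screen hit whose thallium flux fell at least 3 control SD below untreated wells in both duplicates, with normal baseline fluorescence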;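 further: 0% = blank wells without stimulus and 100% = stimulated no-compound controls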
# HEK293 ctr: parental HEK293 activity in Kir2.1 inhibitor counter-screen; FluxOR signal as % of negative control (100 = no effect), % at 10 µM; parental HEK293 cells, FluxOR thallium flux fluorescence; 0% = unstimulated blank wells; AID 2105; 2,300 tested, 19% active; shares compounds with KCNQ2 pot;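 active means dye signal at least 3 control SD above or below untreated wells in both duplicates, raw fluorescence within 3, either direction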;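 further: percent is based on the flux ratio of peak minus minimum fluorescence over baseline F0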
# CHO-K1 ctr: parental CHO-K1 activity in KCNQ2 potentiator counter-screen | shares compounds with KCNQ2 pot | parental CHO-K1 cells, FluxOR thallium flux fluorescence; zero = vehicle mean+3SD, 100% = vehicle-minus-blank window | activity increase over 3SD of controls, % at 10 µM | 1,200 tested, 43% active | AID 2282;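 active means signal rise of at least 3 SD above the untreated control mean, in both duplicate wells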;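 further: counter screen of KCNQ2 potentiator hits so any rise reflects channel-independent effects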
# KCNQ1 sel pot: selectivity of KCNQ2 potentiators: effect on human KCNQ1 | shares compounds with KCNQ2 pot | CHO KCNQ1 stable, FluxOR thallium flux fluorescence; beyond 3SD, as % of vehicle-control signal | activation over 3SD threshold, % at 10 µM | 1,200 tested, 28% active;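 active means fluorescence ratio rise of at least 3 SD of vehicle wells above their mean, in both replicate wells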;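 further: 0% = vehicle mean plus 3 SD and 100% = vehicle minus unstimulated blank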
# KCNQ2 pot confirm: rat KCNQ2 channel potentiator confirmation; CHO-KCNQ2 cells, FluxOR thallium flux fluorescence; AID 2287; shares compounds with KCNQ2 pot; potentiation, less the hit threshold, % at 10 µM; 1,200 tested, 68% active;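 active means fluorescence ratio rising 3 SD or more over the vehicle control mean in both replicates, plus primary screen hit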;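 further: peak minus minimum thallium fluorescence divided by baseline after K/Tl stimulus; 0% = vehicle mean plus 3 SD and 100% = vehicle minus unstimulated blank difference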
# Kir21 spec: tests whether KCNQ2 potentiators also affect mouse Kir2.1; shares compounds with KCNQ2 pot; HEK293 Kir2.1, FluxOR thallium flux fluorescence; 1,200 tested, 2% active; activity over 3SD threshold, % at 10 µM;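 active means fluorescence ratio rise of at least 3 SD above the vehicle-control mean, seen in both replicates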;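 further: 0% = vehicle mean plus 3 SD and 100% = vehicle minus no-stimulus blank window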
# KCNQ2 W236L pot: potentiates the retigabine-insensitive rat KCNQ2 W236L mutant channel. shares compounds with KCNQ2 pot. CHO KCNQ2-W236L, automated patch clamp current. current increase over 3SD of negative controls (%), hits give high values, % at 25 µM. 940 tested, 10% active. AID 2558;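 active means current increase at least 3 SD of the untreated controls above them in both duplicate recordings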
# Target sequence (O88943 whole entry W236L, looked up): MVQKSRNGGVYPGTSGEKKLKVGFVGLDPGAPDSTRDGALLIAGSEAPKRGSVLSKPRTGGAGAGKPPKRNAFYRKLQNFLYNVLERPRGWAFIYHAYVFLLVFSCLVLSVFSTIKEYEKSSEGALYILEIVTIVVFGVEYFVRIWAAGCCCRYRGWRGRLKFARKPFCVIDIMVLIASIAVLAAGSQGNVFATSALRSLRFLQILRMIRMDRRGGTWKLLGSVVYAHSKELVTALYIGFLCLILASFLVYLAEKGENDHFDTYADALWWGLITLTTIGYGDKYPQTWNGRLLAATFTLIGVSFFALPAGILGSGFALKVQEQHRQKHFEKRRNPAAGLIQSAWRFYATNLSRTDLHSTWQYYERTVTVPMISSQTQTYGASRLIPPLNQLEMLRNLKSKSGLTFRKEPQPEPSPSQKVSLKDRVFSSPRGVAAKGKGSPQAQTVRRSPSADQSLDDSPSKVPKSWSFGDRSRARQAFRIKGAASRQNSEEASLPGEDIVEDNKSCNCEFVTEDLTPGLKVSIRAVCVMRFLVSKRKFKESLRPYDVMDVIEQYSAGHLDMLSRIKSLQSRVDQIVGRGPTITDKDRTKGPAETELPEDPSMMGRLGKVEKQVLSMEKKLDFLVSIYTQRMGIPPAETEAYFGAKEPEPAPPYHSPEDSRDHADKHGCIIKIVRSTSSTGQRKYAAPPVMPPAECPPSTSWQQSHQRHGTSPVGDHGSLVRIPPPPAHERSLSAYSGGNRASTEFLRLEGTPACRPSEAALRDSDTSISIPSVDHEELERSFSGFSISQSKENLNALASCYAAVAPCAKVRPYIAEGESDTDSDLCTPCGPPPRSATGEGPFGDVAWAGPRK
# Numbers without * were called inactive; i = inactive; · = no result shown. The list is not random: actives were taken first. Their share in the collection is about 1.6%.
SMILES,KCNQ2 inh,KCNQ2 pot,Kir21 confirm,HEK293 ctr,others
N#CC(CC(=O)c1ccc(F)cc1)c1ccc2c(c1)OCO2 (stereo not given),i,0.63,·,·,
OCCNCc1ccc(OCc2ccc(Cl)cc2Cl)cc1,i,·,31%*,i,
COc1cc(CNC(C)(C)CO)cc(Br)c1OCc1ccccc1,i,1.4,·,·,
Fc1cccc2sc(Nc3nnc(-c4ccccc4)o3)nc12,i,26*,i,449%*,CHO-K1 ctr=1.3*;KCNQ1 sel pot=-21;KCNQ2 pot confirm=62*;Kir21 spec=1.1*;KCNQ2 W236L pot=i
CC(NC(=O)/C(C#N)=C/c1ccco1)c1ccccc1 (stereo not given),i,·,·,·,
O=C1C(Cc2c[nH]c3ccccc23)NC(=S)N1Cc1ccccc1 (stereo not given),i,·,48%*,i,
CC(C)(C)n1nnnc1C(c1cccnc1)N(Cc1ccccc1)Cc1ccco1 (stereo not given),i,·,·,·,
CCCCCCCC(=O)NNC(=O)Cc1ccccc1,i,0.67,·,·,
CCCCC(=O)Nc1ccc(N2CCN(C(=O)c3ccco3)CC2)cc1,i,1.8,·,·,
CSc1ccccc1NC(=O)CN(C1CCCCC1)S(C)(=O)=O,i,·,·,·,
CC(=O)c1ccc(NC(=O)COC(=O)c2ccc(F)cc2F)cc1,i,0.8,·,·,
CCOc1ccc(NC2CCCCC2NS(=O)(=O)c2ccccc2)cc1 (stereo not given),i,·,·,·,
CCn1nc(NC(=O)C(C)(C)C)c2cc3cccc(C)c3nc21,i,8.5*,i,i,CHO-K1 ctr=20*;KCNQ1 sel pot=3.4*;KCNQ2 pot confirm=-81;Kir21 spec=-31;KCNQ2 W236L pot=i
COc1cccc(C(=O)N2CCC(C(=O)NCc3ccco3)CC2)c1,i,·,·,·,
Cc1cccc(N(Cc2ccccc2)C(=O)Cc2ccc(S(=O)(=O)N3CCOCC3)s2)c1,i,·,·,·,
COc1cccc2sc(Nc3nnc(-c4ccc(F)cc4)o3)nc12,i,20*,i,468%*,CHO-K1 ctr=-10;KCNQ1 sel pot=-15;KCNQ2 pot confirm=60*;Kir21 spec=-6;KCNQ2 W236L pot=i
O=C(NCCOc1ccccc1F)C1CCC(=O)N(CCc2cccc(F)c2)C1 (stereo not given),i,·,·,·,
COc1ccc(S(=O)(=O)Nc2c(O)ccc3ccccc23)cc1OC,i,8*,i,i,CHO-K1 ctr=29*;KCNQ1 sel pot=1.9*;KCNQ2 pot confirm=23*;Kir21 spec=-50;KCNQ2 W236L pot=i
Cc1nn(-c2ccccc2Cl)c(Cl)c1/C=N/Nc1cccc(C(=O)O)c1,i,5.2,·,·,
COc1ccccc1CCN=C(N)NS(=O)(=O)c1ccc(C)c(C)c1,i,·,·,·,
NC(N)=NN=C1CCCCCCCCCCC1,i,·,i,i,
O=C(CSc1nnc(-c2cccc(F)c2)o1)N1CCCC1,i,1.6,·,·,
CCCN(CCC)C(=S)NC(=O)c1ccc(-c2ccccc2)cc1,i,14*,i,340%*,CHO-K1 ctr=26*;KCNQ1 sel pot=3.5*;KCNQ2 pot confirm=38*;Kir21 spec=-15;KCNQ2 W236L pot=i
COc1ccc(CNCC(O)(c2ccccc2)c2ccccc2)cc1,i,·,56%*,i,
CC1(C)C(C(=O)OCC(Cl)(Cl)Cl)N2C(=O)C(NC(=O)Cc3ccccc3)C2S1=O (stereo not given),i,0.57,·,·,
SMILES,KCNQ2 inh,KCNQ2 pot,Kir21 confirm,HEK293 ctr,others
CCCCCCCCNC(C)C(O)c1ccc(SC(C)C)cc1 (stereo not given),i,6.8*,·,·,CHO-K1 ctr=-56;KCNQ1 sel pot=-20;KCNQ2 pot confirm=-46;Kir21 spec=-62
Cc1cc(OCC(=O)NNC(=S)NC(=O)c2ccc(Br)o2)ccc1Cl,i,8.1*,i,i,CHO-K1 ctr=90*;KCNQ1 sel pot=-3;KCNQ2 pot confirm=-22;Kir21 spec=-40
Cc1cc(C(=O)Cn2nc(C(=O)O)c3ccccc3c2=O)c(C)n1-c1ccc(F)cc1,i,1.1,·,·,
O=c1c2sccc2n(Cc2cccc(F)c2)c(=O)n1-c1ccc(F)cc1,i,·,·,·,
O=C(O)/C=C/c1cccc(OCc2ccccc2)c1,i,0.1,·,·,
Cc1ccc(NC(=O)COc2ncnc3cc([N+](=O)[O-])ccc23)cc1S(=O)(=O)N1CCOCC1,i,·,·,·,
CC(C)CNC(=O)c1cc(S(=O)(=O)N2CCOCC2)ccc1N1CCCC1,i,0.8,·,·,
Cc1ccc(NC(=O)COc2ccccc2)c(NC(=O)c2ccco2)c1,i,·,·,·,
Cc1ccc(CSc2nnc(-c3ccncc3)n2CC2CCCO2)cc1 (stereo not given),i,·,·,·,
C/C(=N\NC(=O)CNC(=O)C1COc2ccccc2O1)c1ccc(Cl)cc1 (stereo not given),i,0.36,·,·,
CCC1(c2ccccc2)NC(=S)N(c2ccc(C)c(C)c2)N1 (stereo not given),i,13*,i,435%*,CHO-K1 ctr=-5;KCNQ1 sel pot=-18;KCNQ2 pot confirm=55*;Kir21 spec=-19;KCNQ2 W236L pot=i
Cn1c(NC(=O)c2cc(-c3ccc4c(c3)OCO4)nc3ccccc23)cc(=O)n(C)c1=O,i,·,·,·,
CCc1ccc(OCC(=O)NC2CCCCC2)c(Br)c1,i,23*,i,i,CHO-K1 ctr=138*;KCNQ1 sel pot=-16;KCNQ2 pot confirm=72*;Kir21 spec=-44;KCNQ2 W236L pot=i
COC(=O)c1cc(-c2c(-c3ccc4c(c3)OCO4)noc2-c2ccsc2)cc([N+](=O)[O-])c1,i,·,·,·,
COc1cccc(CNC(=O)C2CCN(S(=O)(=O)c3ccc(Br)s3)CC2)c1,i,7.3*,i,i,CHO-K1 ctr=-5;KCNQ1 sel pot=-23;KCNQ2 pot confirm=9.6*;Kir21 spec=-48;KCNQ2 W236L pot=i
CC1c2ccsc2CCN1S(=O)(=O)c1cccs1 (stereo not given),i,·,57%*,i,
CC(C)CN1CCC(CNC(=O)CCc2nnc(Cc3c[nH]c4ccccc34)o2)CC1,i,·,·,·,
Cc1c(-c2ccccc2)oc2c(C(=O)OCC(=O)Nc3ccc(C(N)=O)cc3)cccc2c1=O,i,·,·,·,
CCc1nc(C)cn1S(=O)(=O)c1cc(Br)ccc1OC,i,1,24%*,i,
CC(C)c1ccc(NC(=S)NC2CCCCCC2)cc1,i,·,·,·,
COc1ccc(CCNC(=O)CSc2ccc3nnc(CCNC(=O)c4ccc(C)cc4)n3n2)cc1OC,i,0.81,·,·,
O=C(NC(=S)Nc1cccc2c(O)cccc12)c1ccco1,i,0.76,·,·,
CC(C)Cn1c([N+](=O)[O-])nc2c1c(=O)[nH]c(=O)n2C,i,·,·,·,

# Bioassay records as filed in PubChem BioAssay.
